Hit rate of the full screen: of about 39,000 compounds, about 1,500 (3.8%) were called active. This excerpt belongs to a sample that is enriched for actives.

Consider 44 compounds from the antibiotic and cytotoxicity screens of Wong et al. (2023).

This assay deals with HSkMC (human skeletal muscle cells). The assay is described as follows: cytotoxicity call (relative viability < 0.9). The note with it: 10 µM.
`COc1cccc(S(=O)(=O)N(C)C[C@@H]2Oc3ncc(-c4cccc(F)c4)cc3C(=O)N([C@H](C)CO)C[C@@H]2C)c1`: the cytotoxicity call is “inactive”.
The result for `Cc1noc(C)c1NC(=O)Nc1ccc2c(c1)C(=O)N([C@@H](C)CO)C[C@H](C)[C@H](CN(C)Cc1ccc3c(c1)OCO3)OCCCC[C@H](C)O2` reads “inactive”; that for `Cn1c(=O)c2c(ncn2C[C@@H](O)CO)n(C)c1=O`, “inactive”; that for `C[C@@H]1CCCCO[C@H](CN(C)Cc2ccc3c(c2)OCO3)[C@H](C)CN([C@H](C)CO)C(=O)c2cc(NC(=O)Nc3ccccc3)ccc2O1`, “inactive”.
On to `O=C(C[C@H]1C[C@H]2c3cc(NC(=O)C4CCOCC4)ccc3O[C@H]2[C@H](CO)O1)NCc1ccc2c(c1)OCO2`, for which the cytotoxicity call was “inactive”.
The result for `C[C@@H]1CN([C@@H](C)CO)C(=O)Cc2cc(NS(C)(=O)=O)ccc2O[C@H]1CN(C)S(=O)(=O)c1cccs1` reads “inactive”; that for `C[C@@H]1CN([C@H](C)CO)C(=O)c2cc(NS(=O)(=O)c3ccccc3)ccc2O[C@H]1CN(C)S(C)(=O)=O`, “inactive”.
As to `C[C@@H]1CN([C@@H](C)CO)S(=O)(=O)c2ccc(Br)cc2O[C@H]1CN(C)C(=O)c1ccncc1`, the cytotoxicity call is “inactive”.
The result for `Cc1ccc(S(=O)(=O)Nc2ccc3c(c2)CC(=O)N([C@H](C)CO)C[C@@H](C)[C@H](CN(C)Cc2ccc(Cl)c(Cl)c2)O3)cc1` reads “inactive”; that for `Cc1ccc(S(=O)(=O)Nc2cccc3c2O[C@@H](CN(C)C(=O)Nc2cccc4ccccc24)[C@H](C)CN([C@@H](C)CO)C3=O)cc1`, “inactive”; that for `C=C(CO)C(=O)O[C@H]1C[C@@]2(C)OC(=O)/C(=C/C)[C@]2(O)CC[C@@]2(C)CC(=O)[C@]1(C(=C)C(=O)OC)O2`, “inactive”.
Regarding `C[C@@H]1CN([C@H](C)CO)C(=O)c2cc(NC(=O)Nc3ccc(C(F)(F)F)cc3)ccc2O[C@@H]1CN(C)Cc1ccccc1`, the cytotoxicity call is “inactive”.
The result for `N[C@H]1CCCN(c2ncccn2)C1` reads “inactive”; that for `O=S1(=O)C[C@H](O)[C@@H](N2CCN(CCO)CC2)C1`, “inactive”; that for `COc1ccc2c3c([nH]c2c1)[C@H](CO)N(Cc1ccc(cc1)Cl)C[C@]13CN(CCc2ccccc2)C1`, “active”.
To `Cc1cc(C(=O)Nc2cccc3c2O[C@@H](CN(C)S(=O)(=O)c2cn(C)cn2)[C@H](C)CN([C@H](C)CO)C3=O)n(C)n1` belongs “inactive”; to `COc1ccc(NC(=O)Nc2ccc3c(c2)C(=O)N([C@H](C)CO)C[C@H](C)[C@H](CN(C)C(=O)Nc2c(C)noc2C)OCCCC[C@H](C)O3)cc1`, “inactive”; to `C[C@H](CO)N1C[C@H](C)[C@@H](CN(C)Cc2ccc(Cl)c(Cl)c2)Oc2ccc(NC(=O)Nc3ccc(F)cc3)cc2C1=O`, “inactive”.
Take `O=C(NO)c1cccc(C(=O)N/N=C/[C@@H](O)[C@@H](O)[C@H](O)[C@H](O)CO)c1`: the cytotoxicity call was “inactive”.
For the compound `C[C@@H]1CCCCO[C@@H](CN(C)Cc2ccc3c(c2)OCO3)[C@@H](C)CN([C@H](C)CO)C(=O)c2cc(NC(=O)Nc3cccc4ccccc34)ccc2O1`, the cytotoxicity call is “inactive”.
As for `C[C@H]1CN([C@@H](C)CO)C(=O)Cc2cc(NC(=O)Nc3ccc(F)cc3)ccc2O[C@H]1CN(C)Cc1ccc(C(F)(F)F)cc1`, the cytotoxicity call was “active”.
Consider `O=C(NC1Cc2ccccc2C1)[C@H]1[C@H](CO)[C@H]2Cn3c(cccc3=O)[C@H]2N1C(=O)c1cnccn1`, for which the cytotoxicity call was “inactive”.
For `Cc1ccc(S(=O)(=O)Nc2ccc3c(c2)C(=O)N([C@@H](C)CO)C[C@H](C)[C@@H](CN(C)Cc2ccc(C(F)(F)F)cc2)OCCCC[C@H](C)O3)cc1`, the cytotoxicity call was “active”.
The result for `COc1cc2nc(N3CCCN(Cc4ccccc4)CC3)nc(NC3CCN(Cc4ccccc4)CC3)c2cc1OC` reads “inactive”; that for `C[C@@H]1CCCCO[C@H](CN(C)C)[C@H](C)CN([C@@H](C)CO)C(=O)c2cc(NC(=O)Nc3cccc4ccccc34)ccc2O1`, “inactive”.
Consider `C[C@@H]1CN([C@H](C)CO)C(=O)Cc2cc(NC(=O)Nc3ccc(F)cc3)ccc2O[C@@H]1CN(C)Cc1ccc(C(F)(F)F)cc1`, for which the cytotoxicity call was “active”.
For the compound `O=C(C[C@@H]1C=C[C@H](NC(=O)c2ccc3c(c2)OCO3)[C@H](CO)O1)NCc1ccc(Oc2ccccc2)cc1`, the cytotoxicity call was “inactive”.
In the case of `C[C@H](CO)N1C[C@H](C)[C@@H](CN(C)Cc2ccc(C(=O)O)cc2)OCCCC[C@H](C)Oc2ccc(NC(=O)Nc3ccccc3)cc2C1=O`, the cytotoxicity call was “inactive”.
The result for `C[C@H]1CN([C@@H](C)CO)C(=O)c2cc(NC(=O)Nc3ccc(C(F)(F)F)cc3)ccc2O[C@H]1CN(C)Cc1ccc(Cl)c(Cl)c1` reads “active”.
Turning to `O=C(C[C@@H]1CC[C@@H]2[C@H](COC[C@@H](O)CN2S(=O)(=O)c2cccc(Cl)c2)O1)NCc1ccncn1`, the cytotoxicity call is “inactive”.
As to `C[C@H]1CCCCO[C@@H](CN(C)CC2CCCCC2)[C@@H](C)CN([C@@H](C)CO)C(=O)c2cc(NC(=O)Nc3ccc4c(c3)OCO4)ccc2O1`, the cytotoxicity call is “active”.
Regarding `C[C@@H]1CN([C@H](C)CO)C(=O)c2cc(NS(=O)(=O)c3ccc(F)cc3)ccc2O[C@H]1CN(C)Cc1ccc(-c2ccccc2)cc1`, the cytotoxicity call was “inactive”.
The result for `C[C@@H]1CCCCO[C@@H](CN(C)C(=O)Nc2ccc(C(F)(F)F)cc2)[C@H](C)CN([C@H](C)CO)C(=O)c2cc(NS(=O)(=O)c3ccc(F)cc3)ccc2O1` reads “inactive”; that for `CN(C)c1ccc2c(=O)[nH][nH]c(=O)c2c1`, “inactive”.
To `COc1cccc(Nc2ncnn3ccc(CN4CC[C@@H](N)[C@H](O)C4)c23)c1` belongs “inactive”; to `CO[C@H]1CN(C)C(=O)c2cc(NC(=O)Nc3cccc(Cl)c3)ccc2OC[C@H](C)N(C(=O)Nc2c(C)noc2C)C[C@H]1C`, “inactive”; to `Cc1cc(C)n2nc(N)nc2n1`, “inactive”.
As for `COc1ccc(S(=O)(=O)Nc2ccc3c(c2)C(=O)N([C@@H](C)CO)C[C@H](C)[C@H](CN(C)C(=O)c2ccccc2)OCCCC[C@@H](C)O3)cc1`, the cytotoxicity call is “inactive”.
As for `NC[C@](O)(c1cccs1)C1CC1`, the cytotoxicity call was “inactive”.
Turning to `C[C@@H]1CN([C@@H](C)CO)C(=O)c2cc(NS(=O)(=O)c3cn(C)cn3)ccc2O[C@@H](C)CCCCO[C@@H]1CN(C)C(=O)Nc1cccc2ccccc12`, the cytotoxicity call was “active”.
On to `C[C@@H]1CN([C@@H](C)CO)C(=O)Cc2cc(NS(C)(=O)=O)ccc2O[C@H]1CN(C)S(=O)(=O)c1ccc(F)cc1`, for which the cytotoxicity call is “inactive”.
To `C[C@@H]1CN([C@@H](C)CO)C(=O)c2cccc(NC(=O)Nc3ccc4c(c3)OCO4)c2O[C@H]1CN(C)S(C)(=O)=O` belongs “inactive”; to `C[C@H](CO)N1C[C@H](C)[C@@H](CN(C)S(=O)(=O)c2ccccc2F)Oc2ncc(C#Cc3ccccc3F)cc2C1=O`, “active”; to `CCNC(=O)[C@@H]1CCCN1C(=O)[C@H](CCCNC(=N)N)NC(=O)[C@H](CC(C)C)NC(=O)[C@@H](CC(C)C)NC(=O)[C@H](Cc1ccc(O)cc1)NC(=O)[C@H](CO)NC(=O)[C@H](Cc1c[nH]c2ccccc12)NC(=O)[C@H](Cc1cnc[nH]1)NC(=O)[C@@H]1CCC(=O)N1`, “inactive”.
